# DT40 TDP1 CPT = DT40-hTDP1 cell growth loss with CPT; hit rate 12% among 420,000; chicken DT40 Tdp1-/-;hTDP1 cells + 20 nM CPT, ATP luminescence, 48 h; AID 686979; Potency, µM (top dose mostly 46.2 µM), without a hit: at the highest dose activity change, negative = growth inhibition, most hits filed as inhibitors; note: potency is the fitted concentration of half-maximal effect; nearly all actives have a fitted effect of over 55% in size
#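 Chicken DT40 Tdp1-/- cells stably complemented with human TDP1 were seeded at 400 cells/well in medium containing 20 nM camptothecin, exposed to pin-transferred compounds, and grown at 37 °C for at least 48 hr. Viability was read as ATP luminescence.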
# DT40 TDP1 no CPT = qHTS for Inhibitors of human tyrosyl-DNA phosphodiesterase 1 (TDP1): qHTS in cells in absence of CPT | DT40 Tdp1-/- hTDP1 cells, no CPT, ATP luminescence, 48 h | Potency, µM (highest dose often 46.2 µM), for inactives: at the top dose activity change, negative = growth inhibition, actives largely listed as inhibitors | hit rate 15% among 420,000; note: potency is the fitted concentration of half-maximal effect; nearly all actives have a fitted effect of over 55% in size
#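 Luminescent ATP content (CellTiter-Glo) served as the growth readout. Knockout chicken DT40 cells expressing human TDP1 were exposed to compounds without camptothecin for a minimum 48 hr at 37 °C.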
# ALOX12 inh = blocks human arachidonate 12S-lipoxygenase; P18054; purified 12hLO, xylenol orange hydroperoxide absorbance; Potency, µM (top dose mostly 108 µM), for the others: top-dose activity change, negative = inhibition, actives largely listed as inhibitors; hit rate 1.1% among 580,000; AID 1671190; note: potency is the fitted concentration of half-maximal effect
# Target sequence (P18054 whole entry, looked up): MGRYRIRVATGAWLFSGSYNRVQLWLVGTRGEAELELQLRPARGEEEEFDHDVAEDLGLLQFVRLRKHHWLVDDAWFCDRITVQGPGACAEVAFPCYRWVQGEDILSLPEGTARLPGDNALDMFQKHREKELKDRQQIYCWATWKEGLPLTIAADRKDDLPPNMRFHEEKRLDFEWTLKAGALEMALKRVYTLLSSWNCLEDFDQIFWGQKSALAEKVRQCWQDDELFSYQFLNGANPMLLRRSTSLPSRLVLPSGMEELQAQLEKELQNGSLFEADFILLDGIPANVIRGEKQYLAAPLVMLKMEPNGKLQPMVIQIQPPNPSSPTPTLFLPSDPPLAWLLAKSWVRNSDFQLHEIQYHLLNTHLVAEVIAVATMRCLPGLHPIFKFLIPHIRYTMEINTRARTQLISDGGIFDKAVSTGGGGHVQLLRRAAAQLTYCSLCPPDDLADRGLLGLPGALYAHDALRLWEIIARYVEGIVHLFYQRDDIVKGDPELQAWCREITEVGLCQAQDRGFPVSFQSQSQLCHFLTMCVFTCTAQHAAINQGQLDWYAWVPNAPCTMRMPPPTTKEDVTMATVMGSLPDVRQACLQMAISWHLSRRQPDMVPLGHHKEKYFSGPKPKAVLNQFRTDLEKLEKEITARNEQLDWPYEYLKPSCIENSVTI
#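 Hydroperoxide product was detected by ferrous iron/xylenol orange as the 573 to 405 nm absorbance ratio. Arachidonic acid at 40 uM (final) was turned over for 30 min at room temperature by 150 nM human 12hLO, pH 7.0 Hepes buffer, after 15 min compound preincubation.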
# IL-1B inflam inh = inhibitors of inflammasome signaling (IL-1 beta secretion); AID 743279; activity change, % at 57.5 µM; THP-1 LPS/ATP IL-1B secretion, AlphaLISA, 16 h; hits give low values; hit rate 4.7% among 360,000; in the data active = activity change below about -50%; inconclusive = mostly about -30% to -49%
#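 THP-1 cells pretreated 1 hr with compounds (up to 57.5 uM final), then stimulated with LPS (250 ng/mL final) plus ATP (1.25 mM final); secreted IL-1B measured by AlphaLISA after 16 hr, decreased signal indicating inhibition.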
# HT1080NT lethal = kills 2HG-producing HT-1080-NT fibrosarcoma cells; hit rate 1.6% among 360,000; Potency, µM (doses to about 46.1 µM), without a hit: at the highest dose activity, negative = less viability, most hits filed as cytotoxic; HT-1080-NT fibrosarcoma viability, CellTiter-Glo ATP luminescence, 48 h; AID 686970;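 note: NT is the 2HG producing partner of a matched IDH1 knockdown line; potency is the fitted concentration of half-maximal effect; 0% = DMSO-treated cells and -100% = media-only wells without cells; nearly all actives have a fitted effect of over 55% in size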
#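 HT-1080-NT fibrosarcoma cells (2HG-overproducing), 750 cells/well in RPMI with 5% FBS, dosed after 2 h and incubated 48 h at 37C. CellTiter-Glo luminescence normalized to DMSO and no-cell wells; concentration-response curves fitted and classed.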
# HT1080 IDH1KD tx = toxicity to HT-1080 IDH1 knockdown cells (counter line) | HT-1080 IDH1 knockdown viability, ATP luminescence, 48 h | Potency, µM (highest dose often 46.1 µM), without a hit: top-dose activity, negative = toxicity, actives largely listed as cytotoxic | hit rate 2% among 360,000 | AID 686971;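 note: potency is the fitted concentration of half-maximal effect; 0% = DMSO wells and -100% = cell-free medium wells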
#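 Luminescent ATP read-out (CellTiter-Glo, 10 min at room temperature) after 48 h compound exposure at 37 °C gave viability of IDH1-knockdown HT-1080 cells. Activity was normalised to DMSO and cell-free wells, then fitted as concentration-response curves.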
# Starred values were filed as active, the others as inactive; i = inactive; ? = inconclusive; . = no result given; [ ] = another dose, or the depositor's remark. Many of the other results were omitted from the sample, so hits are more common in it than they were. Unless noted, calls come from the whole dose curve; as a rule, active = well fitted curve in the direction sought with a large enough effect; inconclusive = small, poorly fitted or top-dose-only effect, or another doubt; inactive = no such curve, though single readings can be large; an effect the other way counts as inactive or inconclusive. Unless noted, % is set by controls: 0 for no effect and ±100 for the full control effect.
SMILES,DT40 TDP1 CPT,DT40 TDP1 no CPT,ALOX12 inh,IL-1B inflam inh,HT1080NT lethal,HT1080 IDH1KD tx
CC(=O)Nc1ccc([C@H]2OCC(=O)N(Cc3ccc(F)cc3)[C@@H]2CO)cc1,.,.,-8%[176 µM],.,.,.
O=C(NCCCN1CCCC1=O)C1CCN(S(=O)(=O)c2ccc(Cl)cc2)CC1,-1%,2%,i,7,15%,-5%
CCOc1ccc(C(=O)NCC(=O)NCC(c2ccc(OC)cc2)N2CCCC2)cc1 (stereo unspecified),-4%,5%,4%,-23,-5%,-11%
COc1ccccc1NC(=O)c1cc(-c2ccc(C)o2)nc2ccccc12,?,?,?,0,0%,11%
CCCCCCCCNS(=O)(=O)CCNCc1ccccc1OC,?,21µM*,?,-62*,-2%,-2%
O=C(Nc1ccccc1Cl)c1cc(C2CCCN(C(=O)c3ccccc3)C2)on1 (stereo unspecified),18µM*,?,-7%,-9,?,28%
COc1cc(-c2noc(C)c2C#Cc2nccn2C)cc(OC)c1OC,16µM*,13µM*,-4%,-26,?,?
O=C(NC1CC1)c1cccc(NC(=O)c2cnn(-c3ccccc3)n2)c1,23µM*,16µM*,25%,8,3%,7%
Cc1oc(-c2cccs2)nc1CC(=O)Nc1ccc(F)c(F)c1,.,.,14%,.,.,.
COC[C@@H]1CN(S(=O)(=O)c2ccc(C)cc2)C[C@H]1c1nc(C)no1,.,.,32%,.,.,.
CCn1c(=O)c(C(=O)NNC(=O)c2ccccc2F)c(O)c2ccccc21,?,18µM*,24%,5,?,-25%
CC(C)(C)C(=O)NC1CCN(c2nc3ncccc3o2)CC1,.,.,12%[176 µM],.,.,.
CCOC(=O)N1CCC(Nc2c(N3CCN(c4cccc(C(F)(F)F)c4)CC3)c(=O)c2=O)CC1,23µM*,?,6%,-21,3%,5%
C[C@H]1CN([C@@H](C)CO)C(=O)c2cc(NC(=O)C3CCCCC3)ccc2O[C@H]1CN(C)S(=O)(=O)c1ccccc1,21µM*,?,?,-6,1%,5%
Oc1cc2cc(-c3csc(-c4ccc(F)cc4)n3)ccc2[nH]1,1.1µM*,2.8µM*,.,.,.,.
CCCN1C2CCCC1CC(NC(=S)Nc1ccc(OC)cc1)C2 (stereo unspecified),?,29µM*,-13%,-16,-2%,4%
CNC(=O)c1cc2c(-c3ccccc3)nn(C)c2s1,?,21µM*,-7%,-11,-5%,1%
CCCCCCCCCCS(=O)(=O)N/N=C/c1ccc(O)cc1,16µM*,?,?,?,?,?
O=C(CSc1nnc(Cc2csc(Nc3cccc(Cl)c3)n2)o1)N1CCc2ccccc21,18µM*,21µM*,0%,?,-12%,-8%
O=[N+]([O-])c1c(NCCO)cc(N2CCCCC2)c2nonc12,2%,-2%,?,27,-11%,-10%
CCCc1nc2ccccc2c(=O)n1NC(=O)c1c(O)c2ccccc2n(C)c1=O,?,?,7%,3,0%,0%
COc1cc2c(cc1OC)C(c1ccc(F)cc1)N(c1cccc(C#N)c1)C(=O)C2 (stereo unspecified),15µM*,?,-18%,.,.,.
Cc1cc(F)ccc1-c1cccc(COc2cnc3c(ccn3CC(=O)O)c2)c1,.,.,-19%[176 µM],.,.,.
COC(=O)C1=C(C)NC(=O)/C1=C\c1cc(C)n(-c2cc(C)cc(C)c2)c1C,?,?,40µM*,-60*,-10%,?

# High-throughput results deposited in PubChem BioAssay by National Center for Advancing Translational Sciences (NCATS).
